PubChem BioAssay (EPA / NIEHS)
Several values for one entry are separate records, joined by “and”; a condition that tells them apart may be missing. Identical values can stand only once. A structure can be active in one record and inactive in another. Activity calls are given as the source filed them. How the source made its calls: active means hit-call score of the fitted dose curve at least 0.9, where 1 is the maximum; inactive means score below 0.9.

Assays:
[1] = target: Paired box protein Pax-6 (Homo sapiens) (UniProt P26367); test: ATG_Pax6_CIS: Attagene CIS-FACTORIAL HepG2 Assay for human Paired Box 6 (PAX6) (AID 2282956); conditions: HepG2 CIS-FACTORIAL PAX6 reporter transcription, RNA readout; actives raise or lower the signal
How it was run: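 Transient MRTU transfection of HepG2 → compound exposure 24 h → TriZol RNA, oligo(dT) RT → PCR, 6-FAM primer extension, HpaI cut → capillary electrophoresis; activity fitted both directions against DMSO.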

[2] = ATG_PXRE_CIS: Attagene CIS-FACTORIAL HepG2 Assay for human Pregnane X Receptor Element (PXRE) (AID 2282957); conditions: HepG2 Attagene CIS-FACTORIAL PXRE reporter, mRNA; actives raise or lower the signal
How it was run: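 Transfect HepG2 with MRTUs (cis promoter elements); dose chemical, incubate 24 h; isolate RNA, RT with oligo(dT), PCR, 6-FAM label, HpaI cut, CE. Gain/loss fit vs DMSO.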

[3] = ATG_PPRE_CIS: Attagene CIS-FACTORIAL HepG2 Assay for human Peroxisome Proliferator-activated Response Element (PPRE) (AID 2282958); conditions: HepG2 PPRE cis-element reporter, Attagene transcription factor profiling; actives raise or lower the signal
How it was run: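 HepG2 cells transiently transfected with multiplexed cis-element reporter units measure endogenous transcription factor activity. After 24 h compound exposure, reporter mRNA is quantified by RT-PCR, 6-FAM labeling, HpaI digestion and capillary electrophoresis; bidirectional fits are made against DMSO baseline.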

[4] = ATG_RORE_CIS: Attagene CIS-FACTORIAL HepG2 Assay for human RAR-related Orphan Receptor Element (RORE) (AID 2282959); conditions: HepG2 Attagene cis-factorial RORE reporter, mRNA; actives raise or lower the signal
How it was run: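 HepG2 cells transiently transfected with multiple cis-element reporter transcription units, exposed to chemical for 24 h. Reporter mRNA quantified by RT-PCR, 6-FAM primer-extension labeling, HpaI digestion and capillary electrophoresis; bidirectional fit versus DMSO baseline.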

[5] = ATG_Sox_CIS: Attagene CIS-FACTORIAL HepG2 Assay for human SRY-box transcription factor (SOX) (AID 2282960); conditions: HepG2 Attagene cis-factorial SOX reporter, mRNA; actives raise or lower the signal
How it was run: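 HepG2 cells transiently transfected with cis-element-driven multiple reporter transcription units, dosed 24 h; reporter mRNA measured by RT-PCR, FAM labelling, HpaI digestion and capillary electrophoresis. Bidirectional fit versus DMSO baseline.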

[6] = target: Transcription factor Sp1 (Homo sapiens) (UniProt P08047); test: ATG_Sp1_CIS: Attagene CIS-FACTORIAL HepG2 Assay for human Specificity Protein 1 (Sp1) (AID 2282961); conditions: HepG2 Sp1 cis-reporter transcription, actives raise or lower the signal
How it was run: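 HepG2 cells transiently transfected with multiple reporter transcription units driven by cis-regulatory elements; Sp1-responsive reporter mRNA measured 24 h after dosing by RT-PCR and capillary electrophoresis fluorescence, fitted bidirectionally against DMSO baseline.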

[7] = ATG_SREBP_CIS: Attagene CIS-FACTORIAL HepG2 Assay for human Sterol Regulatory Element Binding (SREBP) (AID 2282962); conditions: HepG2 Attagene cis-factorial SREBP reporter, mRNA; actives raise or lower the signal
How it was run: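 Transfected HepG2 (cis-regulated reporter library, endogenous TFs) → compound 24 h → total RNA → oligo(dT) RT → reporter-specific PCR → FAM primer extension, HpaI cut → CE fluorescence. Fit bidirectional vs DMSO.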

[8] = target: Signal transducer and activator of transcription 3 (Homo sapiens) (UniProt P40763); test: ATG_STAT3_CIS: Attagene CIS-FACTORIAL HepG2 Assay for human Signal Transducer and Activator of Transcription 3 (STAT3) (AID 2282963); conditions: HepG2, Attagene cis-factorial STAT3 reporter transcription; actives raise or lower the signal
How it was run: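 HepG2 cells transiently transfected with cis-element-driven multiple reporter transcription units; after 24 h chemical exposure, reporter mRNA measured by RT-PCR, 6-FAM primer-extension labelling, HpaI digestion and capillary electrophoresis. Bidirectional fitting versus DMSO baseline.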

[9] = ATG_TA_CIS: Attagene CIS-FACTORIAL HepG2 Assay for human TA Basal Promoter (AID 2282964); conditions: HepG2 Attagene CIS-factorial TA basal promoter reporter; actives raise or lower the signal
How it was run: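 HepG2 cells transiently transfected with multiple reporter units under cis promoter elements, reporting endogenous transcription factor activity; this endpoint tracks the TA basal promoter as background control. Reporter mRNA after 24 h dosing measured by RT-PCR/capillary electrophoresis; bidirectional fits versus DMSO.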

[10] = ATG_TCF_b_cat_CIS: Attagene CIS-FACTORIAL HepG2 Assay for human T-Cell-Factor with beta-catenin (TCF/b-cat) (AID 2282965); conditions: HepG2 TCF/beta-catenin cis-reporter transcription, actives raise or lower the signal
How it was run: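 Using capillary electrophoresis as the read-out, labelled reporter cDNA fragments from transiently transfected HepG2 were sized and quantified. Exposure lasted 24 hours; activity in either direction was referenced to DMSO.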

Measured: AC50

Chain of Signal transducer and activator of transcription 3 (Homo sapiens) (P40763 whole entry, looked up): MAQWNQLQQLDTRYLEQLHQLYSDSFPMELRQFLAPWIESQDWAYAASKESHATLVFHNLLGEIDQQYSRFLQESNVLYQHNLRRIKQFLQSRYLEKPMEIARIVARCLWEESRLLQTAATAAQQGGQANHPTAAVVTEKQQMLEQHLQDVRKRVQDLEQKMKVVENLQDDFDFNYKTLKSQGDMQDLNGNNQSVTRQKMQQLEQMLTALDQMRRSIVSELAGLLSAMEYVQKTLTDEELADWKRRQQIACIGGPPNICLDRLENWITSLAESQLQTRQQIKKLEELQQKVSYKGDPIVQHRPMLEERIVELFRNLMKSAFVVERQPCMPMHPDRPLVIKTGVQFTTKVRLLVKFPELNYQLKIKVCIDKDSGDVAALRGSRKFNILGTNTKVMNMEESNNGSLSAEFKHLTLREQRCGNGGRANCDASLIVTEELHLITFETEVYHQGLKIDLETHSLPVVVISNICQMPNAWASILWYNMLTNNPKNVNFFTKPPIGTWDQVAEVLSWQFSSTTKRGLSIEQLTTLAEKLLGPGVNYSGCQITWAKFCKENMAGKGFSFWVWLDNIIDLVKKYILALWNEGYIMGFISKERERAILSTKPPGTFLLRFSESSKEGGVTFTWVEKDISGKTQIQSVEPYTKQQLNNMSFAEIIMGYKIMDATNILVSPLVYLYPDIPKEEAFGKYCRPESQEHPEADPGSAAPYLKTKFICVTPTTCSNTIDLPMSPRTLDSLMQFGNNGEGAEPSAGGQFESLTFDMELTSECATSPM
Chain of Paired box protein Pax-6 (Homo sapiens) (P26367 whole entry, looked up): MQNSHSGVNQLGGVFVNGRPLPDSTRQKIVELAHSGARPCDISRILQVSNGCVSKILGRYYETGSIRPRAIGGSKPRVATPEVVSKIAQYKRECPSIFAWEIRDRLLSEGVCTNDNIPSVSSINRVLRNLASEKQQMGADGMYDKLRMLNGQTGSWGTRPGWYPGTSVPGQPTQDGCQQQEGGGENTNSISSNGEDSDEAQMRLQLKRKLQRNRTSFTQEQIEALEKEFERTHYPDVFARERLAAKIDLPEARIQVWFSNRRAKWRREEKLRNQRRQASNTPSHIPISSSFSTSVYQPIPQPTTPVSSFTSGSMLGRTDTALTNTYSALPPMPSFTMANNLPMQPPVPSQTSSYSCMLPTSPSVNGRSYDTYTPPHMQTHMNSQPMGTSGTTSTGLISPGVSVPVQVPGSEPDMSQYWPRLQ
Chain of Transcription factor Sp1 (Homo sapiens) (P08047 whole entry, looked up): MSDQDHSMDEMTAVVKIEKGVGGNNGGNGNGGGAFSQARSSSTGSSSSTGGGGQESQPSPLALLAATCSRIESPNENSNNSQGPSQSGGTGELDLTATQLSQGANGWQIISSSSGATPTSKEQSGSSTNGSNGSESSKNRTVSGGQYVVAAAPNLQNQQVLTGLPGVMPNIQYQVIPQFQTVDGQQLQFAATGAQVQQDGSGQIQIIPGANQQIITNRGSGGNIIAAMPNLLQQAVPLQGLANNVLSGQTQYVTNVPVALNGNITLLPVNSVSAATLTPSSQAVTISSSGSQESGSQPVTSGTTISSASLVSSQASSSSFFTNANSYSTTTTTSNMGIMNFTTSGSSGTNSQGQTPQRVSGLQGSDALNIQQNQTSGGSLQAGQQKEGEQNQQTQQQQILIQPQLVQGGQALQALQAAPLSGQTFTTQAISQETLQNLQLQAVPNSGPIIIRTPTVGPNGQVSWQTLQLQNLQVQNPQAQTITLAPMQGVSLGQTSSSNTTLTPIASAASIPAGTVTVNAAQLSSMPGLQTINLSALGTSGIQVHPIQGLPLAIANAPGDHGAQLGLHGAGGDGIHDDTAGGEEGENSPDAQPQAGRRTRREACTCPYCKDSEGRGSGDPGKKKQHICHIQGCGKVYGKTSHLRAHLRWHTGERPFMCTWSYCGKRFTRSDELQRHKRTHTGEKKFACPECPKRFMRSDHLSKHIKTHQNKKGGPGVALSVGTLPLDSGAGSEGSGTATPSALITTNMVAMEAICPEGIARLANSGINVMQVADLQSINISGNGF

C/C=C/C=C/C(=O)O
active: [2] 36.7 µM
inactive: [1] | [2] | [3] | [4] | [5] | [6] | [7] | [8] | [9] | [10]

OCC(CO)n1cnc(-c2ccc(F)cc2)c1-c1ccnc(Oc2ccccc2)n1
active: [2] 7.89 µM | [3] 0.357 µM
inactive: all other assays above

CO[C@@H]1COCC[C@@H]1N[C@@H]1CC[C@@](C(=O)N2CCc3ncc(C(F)(F)F)cc3C2)(C(C)C)C1
active: [7] 77.7 µM
inactive: all other assays above

NC1CCCCC1
inactive: all assays above

O=NO
inactive: all assays above

CCCCC(CC)COP(=O)(OCC(CC)CCCC)OCC(CC)CCCC (configuration not stated)
active: [2] 0.339 µM
inactive: all other assays above

N[C@@H](Cc1c[nH]c2ccccc12)C(=O)O
inactive: all assays above

S=c1[nH]c2ccccc2s1
active: [2] 61.2 µM | [3] 28.5 µM | [6] 42.5 µM | [7] 59 µM | [8] 63.2 µM
inactive: all other assays above

CCCCCCC(CCCCCCCCCCC(=O)OCC(COC(C)=O)OC(C)=O)OC(C)=O (configuration not stated)
active: [2] 50 µM | [3] 39.6 µM | [10] 50 µM
inactive: all other assays above

Nc1nc(=S)c2[nH]cnc2[nH]1
active: [2] 100 µM
not listed: [3]
inactive: all other assays above

CC(=O)S[C@H](C(=O)N[C@H]1Cc2ccccc2[C@H]2CCC[C@@H](C(=O)O)N2C1=O)C(C)C
active: [2] 40.9 µM
not listed: [3] | [4]
inactive: all other assays above

CC(=O)O
not listed: [3] | [4]
inactive: all other assays above

CC(=O)OC1CC(C)OC(C)O1 (configuration not stated)
not listed: [4]
inactive: all other assays above

CC(C)(O)c1ccc(CNC(=O)c2cccnc2Oc2ccc(F)cc2)cc1
active: [2] 7.12 µM | [7] 44.6 µM
not listed: [3]
inactive: all other assays above

O=C1OC(c2ccc(O)cc2)(c2ccc(O)cc2)c2ccccc21
active: [1] 36.6 µM | [6] 41.2 µM | [7] 27.6 µM | [9] 27.7 µM | [10] 27.5 µM
inactive: [2] | [5] | [8]

CC(=O)CC(c1ccccc1)c1c(O)c2ccccc2oc1=O (configuration not stated)
active: [2] 59.1 µM and 59.7 µM
not listed: [3] | [4]
inactive: all other assays above

Cc1c(C)c2c(c(C)c1O)CCC(C)(COc1ccc(CC3SC(=O)NC3=O)cc1)O2 (configuration not stated)
active: [2] 2.01 µM | [7] 1.6 µM | [10] 18.5 µM
not listed: [3] | [4]
inactive: all other assays above

COC(=O)CCCC(=O)OC
not listed: [3]
inactive: all other assays above

CCCC(=O)O
not listed: [4]
inactive: all other assays above

CC(C)c1cccc(C(C)C)c1NC(=O)NS(=O)(=O)c1cc(C(C)(C)O)co1
active: [2] 16.7 µM
not listed: [3]
inactive: all other assays above

Cc1ccc(C(C)(C)C)c(O)c1
inactive: [8] | [9]
active: [1] 152 µM | [2] 25 µM | [5] 154 µM | [6] 100 µM | [7] 161 µM | [10] 161 µM

CCCCCCCCCCCCCCOS(=O)(=O)O
not listed: [4]
inactive: all other assays above
